From PubChem BioAssay
Several values for one entry are separate records, joined by “and”; a condition that tells them apart may be missing. Equal entries are not always repeated. Records with an inconclusive call do not appear. Activity calls are given as the source filed them.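 Rule for the calls, unless noted: active = normalized viability below 100% at a tested concentration; inactive = the rest.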

How the values were obtained:
[1] = stimulators of nuclear beta-catenin in C2C12, primary screen, imaging, WNT3A-conditioned medium, mouse C2C12, NPC library (AID 1117326; in the data active = nuclear beta-catenin stimulation mostly above about 4.2%, no sharp cut-off; inactive = mostly below about 10%); conditions: stronger effect = higher value
[2] = stimulators of insulin release from INS-1E, primary screen, cell-based, 5 mM glucose, NPC library (AID 1117329;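 active = compound raises insulin release from rat beta cells at 5 mM glucose, no numeric limit stated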); conditions: rat INS-1E insulin secretion, at 10 µM, stronger effect = higher value
[3] = growth inhibition of GSK3B-pretreated HCT116 cells – cell-based, CellTiter-Glo, 0.2 to 20 µM (AID 1117336;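 active = compounds lowering colon cancer cell viability after pretreatment blocking the GSK3B kinase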); conditions: HCT116 viability after GSK3B inhibitor, at 20 µM, stronger effect = higher value
[4] = inhibition of endothelial tube formation, primary screen, imaging, VEGF stimulated, CD31 staining, tube area, NPC library (AID 1117340;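 active = compound that reduces growth-factor-driven endothelial tube area in a mixed cell culture, no cutoff stated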); conditions: VEGF-stimulated ADSC/ECFC co-culture, at 10 µM, stronger effect = higher value
[5] = glucagon-like peptide 1 release enhancers, primary assay, NCI-H716 cell line, NPC library (AID 1117341;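 active = compound raises GLP1 secretion from the human gut endocrine cells, with no numeric limit stated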); conditions: NCI-H716 cells, at 10 µM, stronger effect = higher value
[6] = HCT116 colon cancer cell growth inhibition, primary screen, CellTiter-Glo luminescence, NPC library (AID 1117342;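 active = compounds that lower survival of HCT116 colon cancer cells in the luminescence readout, no numeric limit stated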); conditions: at 20 µM (top of the series)
[7] = CellTiter-Glo luminescent readout of SW480 viability loss, NPC library primary (AID 1117343;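 active = compounds that lower viability of the colon cancer cells in the luminescence readout, with no numeric limit stated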); conditions: CellTiter-Glo luminescence; at 20 µM (top of the series) unless noted
[8] = decreased DLD-1 cellular survival, CellTiter-Glo luminescent readout, NPC compound collection, primary HTS (AID 1117346;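 active = compounds that lower survival of DLD-1 colon cancer cells in the luminescence readout, no cutoff given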); conditions: DLD-1 viability, CellTiter-Glo luminescence; at 20 µM (top of the series)
[9] = tested on: Aerobactin synthetase IucA (Klebsiella pneumoniae); experiment: IucA aerobactin synthetase inhibitors, biochemical, Tocris library, absorbance (AID 1345561; call rule not given here;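 note: 100% = enzyme without compound and 0% = no enzyme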); conditions: purified IucA enzyme assay, absorbance (OD) read-out; stronger effect = lower value;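 tested at 8 µM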
[10] = sensitizers of A549 cells to miR-34 induction, primary screen, imaging, A549 dox-inducible miR-34, nuclei and caspase counts (AID 1347080;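 active = compounds whose cell count with miR-34 switched on is under 0.7 times the count with it off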); conditions: A549 miR-34 inducible, Hoechst nuclei count, 48 h
[11] = viability rescue of complex I mutant cybrids, primary screen, cell-based, galactose medium, ATP luminescence (AID 1645843;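 active = z-score of at least 1.8 in each of two replicates, scored against plate mean and spread of sample wells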;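 note: positive z means more ATP and so rescue of galactose-driven cybrid death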); conditions: complex I mutant cybrid cells, 72 h, stronger effect = higher value
[12] = liver-stage malaria parasite growth inhibition, primary screen, cell-based, HepG2, luciferase luminescence, HepG2 viability (AID 624349; in the data active = parasite load remaining mostly below about 12%, no sharp cut-off; inactive = mostly above about 10%;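 note: 100% = mean of DMSO negative control wells on the same plate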); conditions: P. berghei liver stage in HepG2, luciferase luminescence, concentration not given here; parasite load remaining: stronger effect = lower value; viability: measured here: HepG2 viability without parasites
[13] = growth inhibition of DIPG glioma cells, dose response, cell-based, SU-DIPG-XVII, MIPE5.0, CellTiter-Glo, qHTS (AID 1347060; cut-off not given, nearly all actives have AC50 up to about 26 µM;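 note: cells exposed to compound for 48 hours before viability readout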); conditions: SU-DIPG-XVII viability, CellTiter-Glo ATP luminescence
[14] = growth inhibition of DIPG glioma cells, dose response, cell-based, SU-DIPG-XIII, MIPE4.0, CellTiter-Glo, qHTS (AID 1347061; cut-off not given, nearly all actives have AC50 up to about 37 µM;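 note: cells exposed to compound for 48 hours before readout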); conditions: SU-DIPG-XIII viability, CellTiter-Glo ATP luminescence
[15] = growth inhibition of DIPG glioma cells, dose response, cell-based, JHH-DIPG-1, MIPE4.0, CellTiter-Glo, qHTS (AID 1347062; cut-off not given, nearly all actives have AC50 up to about 27 µM;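 for AC50: cells exposed to compound for two days before readout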); conditions: JHH-DIPG-1 viability, CellTiter-Glo ATP luminescence
[16] = SU-DIPG-XXV glioma cell viability, MIPE5.0 library, qHTS (AID 1347068; cut-off not given, nearly all actives have IC50 up to about 30 µM;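 for IC50: cells exposed to compound for 48 hours before viability readout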)
[17] = survival rescue of mitochondrial mutant cells in low glucose, primary screen, MELAS cybrids, Rieske KO mouse fibroblasts, CellTiter-Glo (AID 1508586;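 active = mean z-score across replicates of 1.96 or higher in either the MELAS or the Rieske mutant cell line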;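 note: z relative to plate mean and SD of compound and empty wells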)
[18] = ovarian cancer cell viability with rucaparib, profiling panel, oncology-focused library, rucaparib conditional (AID 1508598); conditions: patient-derived ovarian cancer cells, CellTiter-Glo viability, 144 h, stronger effect = lower value
[19] = stronger effect = lower value, cell number ratio, induced over uninduced
[20] = measured here: relative caspase fold change +Dox/-Dox
[21] = measured here: total cells with miR-34 induction, stronger effect = lower value
[22] = measured here: total cells without miR-34 induction
[23] = MELAS cybrid survival, CellTiter-Glo 48 h, stronger effect = higher value
[24] = Rieske KO mouse fibroblast survival, CellTiter-Glo 72 h
[25] = at 0.000305 µM, OCI-C5x cells, with rucaparib 10 µM, 100% = cells with rucaparib alone
[26] = at 0.000305 µM, OCI-C5x cells, without rucaparib
[27] = at 0.000305 µM, OCI-P5x cells, with rucaparib 20 µM, 100% = cells with rucaparib alone
[28] = at 0.000305 µM, OCI-P5x cells, without rucaparib
[29] = at 0.00122 µM, OCI-C5x cells, with rucaparib 10 µM, 100% = cells with rucaparib alone
[30] = at 0.00122 µM, OCI-C5x cells, without rucaparib
[31] = at 0.00122 µM, OCI-P5x cells, with rucaparib 20 µM, 100% = cells with rucaparib alone
[32] = at 0.00122 µM, OCI-P5x cells, without rucaparib
[33] = at 0.00488 µM, OCI-C5x cells, with rucaparib 10 µM, 100% = cells with rucaparib alone
[34] = at 0.00488 µM, OCI-C5x cells, without rucaparib
[35] = at 0.00488 µM, OCI-P5x cells, with rucaparib 20 µM, 100% = cells with rucaparib alone
[36] = at 0.00488 µM, OCI-P5x cells, without rucaparib
[37] = at 0.0195 µM, OCI-C5x cells, with rucaparib 10 µM, 100% = cells with rucaparib alone
[38] = at 0.0195 µM, OCI-C5x cells, without rucaparib
[39] = at 0.0195 µM, OCI-P5x cells, with rucaparib 20 µM, 100% = cells with rucaparib alone
[40] = at 0.0195 µM, OCI-P5x cells, without rucaparib
[41] = at 0.0781 µM, OCI-C5x cells, with rucaparib 10 µM, 100% = cells with rucaparib alone
[42] = at 0.0781 µM, OCI-C5x cells, without rucaparib
[43] = at 0.0781 µM, OCI-P5x cells, with rucaparib 20 µM, 100% = cells with rucaparib alone
[44] = at 0.0781 µM, OCI-P5x cells, without rucaparib
[45] = at 0.313 µM, OCI-C5x cells, with rucaparib 10 µM, 100% = cells with rucaparib alone
[46] = at 0.313 µM, OCI-C5x cells, without rucaparib
[47] = at 0.313 µM, OCI-P5x cells, with rucaparib 20 µM, 100% = cells with rucaparib alone
[48] = at 0.313 µM, OCI-P5x cells, without rucaparib
[49] = at 1.25 µM, OCI-C5x cells, with rucaparib 10 µM, 100% = cells with rucaparib alone
[50] = at 1.25 µM, OCI-C5x cells, without rucaparib
[51] = at 1.25 µM, OCI-P5x cells, with rucaparib 20 µM, 100% = cells with rucaparib alone
[52] = at 1.25 µM, OCI-P5x cells, without rucaparib
[53] = at 5 µM, OCI-C5x cells, with rucaparib 10 µM, 100% = cells with rucaparib alone
[54] = at 5 µM, OCI-C5x cells, without rucaparib
[55] = at 5 µM, OCI-P5x cells, with rucaparib 20 µM, 100% = cells with rucaparib alone
[56] = at 5 µM, OCI-P5x cells, without rucaparib

NC(=O)n1c(O)c(C(=O)c2cccs2)c2cc(Cl)ccc21
inactive: nuclear beta-catenin stimulation ([1]; at 10 µM) -0.2% | insulin secretion stimulation [2] 0.2% | GLP1 secretion stimulation [5] -0.5% | remaining activity [9] 121% | fold change [10, 19] 0.969 | z-score [11] -0.475
active: viability decrease [3] 106% | tube area decrease [4] 58.6% | inhibition of viability [6] 102% | viability decrease (inhibition) [7] 128% | viability decrease (inhibition) [8] 97.5%
-0.7%: nuclear beta-catenin stimulation ([1]; stimulation, at 2 µM)
7250: cell count [10, 22]
7020: cell count [10, 21]
1.95: fold change [10, 20]

Clc1ccc(Nc2nnc(Cc3ccncc3)c3ccccc23)cc1
0.486 and -0.638 and 0.713: z-score [17, 24]
inactive: parasite load remaining [12] 24.4% | nuclear beta-catenin stimulation ([1]; at 10 µM) -2.6% | insulin secretion stimulation [2] 9.3% | GLP1 secretion stimulation [5] -2.6% | inhibition of viability [6] 36% | viability decrease (inhibition) [8] 35.7% | outcome [14] | outcome [15] | outcome [16] | fold change [10, 19] 0.99 and 0.927 | z-score [17, 23] -0.464 and -0.665 and -0.288 | viability [18, 25] 121% | viability [18, 29] 125% | viability [18, 31] 102% | viability [18, 33] 117% | viability [18, 36] 100% | viability [18, 37] 121% | viability [18, 39] 102% | viability [18, 41] 114% | viability [18, 43] 101% | viability [18, 45] 125% | viability [18, 46] 110% | viability [18, 47] 100% | viability [18, 48] 105% | viability [18, 49] 129% | viability [18, 50] 115% | viability [18, 51] 105% | viability [18, 53] 128% | viability [18, 54] 142% | z-score [11] 1.34
0.974 and 0.999: fold change [10, 20]
-0.4%: nuclear beta-catenin stimulation ([1]; stimulation, at 2 µM)
active: viability decrease [3] 76.2% | tube area decrease [4] 104% | viability decrease (inhibition) [7] 51.3% | AC50 [13] 16.6 µM | viability [18, 26] 86.5% | viability [18, 27] 94.6% | viability [18, 28] 89.3% | viability [18, 30] 97.1% | viability [18, 32] 94.6% | viability [18, 34] 98.5% | viability [18, 35] 99.2% | viability [18, 38] 99.4% | viability [18, 40] 95.6% | viability [18, 42] 98.5% | viability [18, 44] 95.5% | viability [18, 52] 94.9% | viability [18, 55] 95.2% | viability [18, 56] 99.5%
4850 and 8750: cell count [10, 22]
4800 and 8110: cell count [10, 21]
144%: viability [12]

CC1(c2ccccc2)OC(C(=O)O)=CC1=O (stereo not given)
9820: cell count [10, 21]
10000: cell count [10, 22]
1.2%: nuclear beta-catenin stimulation ([1]; stimulation, at 2 µM)
0.832: fold change [10, 20]
inactive: nuclear beta-catenin stimulation ([1]; at 10 µM) 0.9% | insulin secretion stimulation [2] 0.9% | viability decrease [3] 1.95% | tube area decrease [4] 0.2% | GLP1 secretion stimulation [5] 1.1% | inhibition of viability [6] -7.4% | viability decrease (inhibition) [7] 4.5% | viability decrease (inhibition) [8] 4.95% | remaining activity [9] 122% | fold change [10, 19] 0.98 | z-score [11] -0.34

CC1(C)Oc2ccc(C#N)cc2[C@@H](N2CCCC2=O)[C@@H]1O
1.17: fold change [10, 20]
9250: cell count [10, 21]
10200: cell count [10, 22]
inactive: nuclear beta-catenin stimulation ([1]; at 10 µM) 0.9% | insulin secretion stimulation [2] 0.4% | viability decrease [3] -2.5% | tube area decrease [4] -8.1% | GLP1 secretion stimulation [5] 3.2% | inhibition of viability [6] 17.9% | viability decrease (inhibition) [7] -2.4% | viability decrease (inhibition) [8] 5.4% | remaining activity [9] 118% | fold change [10, 19] 0.905 | z-score [11] 0.27
0.1%: nuclear beta-catenin stimulation ([1]; stimulation, at 2 µM)

CC(C)C[C@H](NC(=O)[C@H](Cc1ccccc1)NC(=O)c1cnccn1)B(O)O
active: nuclear beta-catenin stimulation ([1]; at 10 µM) 132% | viability decrease [3] 99% | tube area decrease [4] 107% | inhibition of viability [6] 100% | viability decrease (inhibition) [7] 132% | viability decrease (inhibition) [8] 95.4% | AC50 [13] 0.0209 µM | AC50 [14] 2.09 µM | AC50 [15] 20.9 nM | IC50 [16] 26.3 nM | viability [18, 27] 85.1% | viability [18, 28] 23.5% | viability [18, 31] 85.3% | viability [18, 32] 28.3% | viability [18, 36] 94.3% | viability [18, 37] 38.9% | viability [18, 38] 15.9% | viability [18, 39] 5.88% | viability [18, 40] 1.5% | viability [18, 41] 2.87% | viability [18, 42] 2.36% | viability [18, 43] 1.94% | viability [18, 44] 1.08% | viability [18, 45] 2.19% | viability [18, 46] 1.67% | viability [18, 47] 1.91% | viability [18, 48] 0.96% | viability [18, 49] 1.59% | viability [18, 50] 1.6% | viability [18, 51] 1.8% | viability [18, 52] 0.86% | viability [18, 53] 1.34% | viability [18, 54] 1.65% | viability [18, 55] 1.02% | viability [18, 56] 0.609%
inactive: insulin secretion stimulation [2] 2.1% | GLP1 secretion stimulation [5] 1.6% | viability [18, 25] 114% | viability [18, 26] 117% | viability [18, 29] 114% | viability [18, 30] 113% | viability [18, 33] 119% | viability [18, 34] 115% | viability [18, 35] 102%
137%: nuclear beta-catenin stimulation ([1]; stimulation, at 2 µM)

NS(=O)(=O)c1cc(Cl)c(Cl)c(S(N)(=O)=O)c1
104%: viability [12]
9640 and 9360: cell count [10, 22]
0.943 and -0.845: z-score [17, 24]
active: AC50 [13] 26.3 µM
1.4 and 0.793: fold change [10, 20]
8460 and 8780: cell count [10, 21]
inactive: parasite load remaining [12] 89.1% | nuclear beta-catenin stimulation ([1]; at 10 µM) -1.4% | insulin secretion stimulation [2] 3.3% | viability decrease [3] 1% | tube area decrease [4] -7.2% | GLP1 secretion stimulation [5] 0.3% | inhibition of viability [6] 6.4% | viability decrease (inhibition) [7] 6.1% | viability decrease (inhibition) [8] -8.2% | outcome [14] | outcome [15] | outcome [16] | fold change [10, 19] 0.878 and 0.937 | z-score [17, 23] -0.199 and -0.0719
0.4%: nuclear beta-catenin stimulation ([1]; stimulation, at 2 µM)
